Screening results deposited in PubChem by National Center for Advancing Translational Sciences (NCATS).
Rows were chosen to be rich in hits. Some 11% of all compounds tested hit in one or more screens of this group.
NIH3T3 tox – Cytotoxic Profiling in NIH 3T3 Cell Line of Diverse Libraries Using Quantitative High-Throughput Screening; Potency, µM (titrated, usually from 96.7 µM), most hits filed as inhibitors; AID 1345082, 2018; hit rate 4.3% among 94,000; NIH 3T3 viability, CellTiter-Glo ATP luminescence, 48-72 h; also: nearly all actives have a fitted effect of over 55% in size
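ATP-dependent luminescence (CellTiter-Glo) served as the viability signal for NIH 3T3 cells treated with compound for 48 or 72 hr at 37 °C.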
FLuc inh – Firefly luciferase inhibition profiling of diverse chemical library using quantitative high-throughput screening | hit rate 2.5% among 76,000 | Potency, µM (titrated, usually from 115 µM), most hits filed as inhibitors | Luciferin 4-monooxygenase (Photinus pyralis), P08659 | purified P. pyralis luciferase, luminescence, biochemical; also: nearly all actives have a fitted effect of over 65% in size
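Biochemical qHTS: compound (6-point titration) added to 10uM D-luciferin plus 10uM ATP in Tris acetate pH 7.5 buffer with Mg, Tween-20 and BSA, then purified enzyme at 10nM; light output imaged.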
HEK293 tox – Cytotoxic Profiling in HEK 293 Cell Line of Diverse Libraries Using Quantitative High-Throughput Screening; HEK 293 viability, ATP luminescence (CellTiter-Glo), 48-72 h; Potency, µM (series often up to 115 µM), usual class: inhibitors; hit rate 6.6% among 94,000; AID 1345083, 2018; also: nearly all actives have a fitted effect of over 60% in size
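Pintool-delivered compounds were incubated with HEK 293 cells (250 cells/well) at 37 degree Celsius for 48 or 72 hr. ATP-dependent luminescence (CellTiter-Glo) then reported remaining viable cells.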
NPR1 antag – Natriuretic polypeptide receptor (hNpr1) antagonism - Primary qHTS; HEK293 hNpr1 GloSensor cGMP, ANP-stimulated luminescence; hit rate 1.6% among 76,000; Potency, µM (series often up to 46.3 µM), usual class: inhibitors; calls by dose curve; also: nearly all actives have a fitted effect of over 60% in size
Target sequence (P16066 whole entry, looked up): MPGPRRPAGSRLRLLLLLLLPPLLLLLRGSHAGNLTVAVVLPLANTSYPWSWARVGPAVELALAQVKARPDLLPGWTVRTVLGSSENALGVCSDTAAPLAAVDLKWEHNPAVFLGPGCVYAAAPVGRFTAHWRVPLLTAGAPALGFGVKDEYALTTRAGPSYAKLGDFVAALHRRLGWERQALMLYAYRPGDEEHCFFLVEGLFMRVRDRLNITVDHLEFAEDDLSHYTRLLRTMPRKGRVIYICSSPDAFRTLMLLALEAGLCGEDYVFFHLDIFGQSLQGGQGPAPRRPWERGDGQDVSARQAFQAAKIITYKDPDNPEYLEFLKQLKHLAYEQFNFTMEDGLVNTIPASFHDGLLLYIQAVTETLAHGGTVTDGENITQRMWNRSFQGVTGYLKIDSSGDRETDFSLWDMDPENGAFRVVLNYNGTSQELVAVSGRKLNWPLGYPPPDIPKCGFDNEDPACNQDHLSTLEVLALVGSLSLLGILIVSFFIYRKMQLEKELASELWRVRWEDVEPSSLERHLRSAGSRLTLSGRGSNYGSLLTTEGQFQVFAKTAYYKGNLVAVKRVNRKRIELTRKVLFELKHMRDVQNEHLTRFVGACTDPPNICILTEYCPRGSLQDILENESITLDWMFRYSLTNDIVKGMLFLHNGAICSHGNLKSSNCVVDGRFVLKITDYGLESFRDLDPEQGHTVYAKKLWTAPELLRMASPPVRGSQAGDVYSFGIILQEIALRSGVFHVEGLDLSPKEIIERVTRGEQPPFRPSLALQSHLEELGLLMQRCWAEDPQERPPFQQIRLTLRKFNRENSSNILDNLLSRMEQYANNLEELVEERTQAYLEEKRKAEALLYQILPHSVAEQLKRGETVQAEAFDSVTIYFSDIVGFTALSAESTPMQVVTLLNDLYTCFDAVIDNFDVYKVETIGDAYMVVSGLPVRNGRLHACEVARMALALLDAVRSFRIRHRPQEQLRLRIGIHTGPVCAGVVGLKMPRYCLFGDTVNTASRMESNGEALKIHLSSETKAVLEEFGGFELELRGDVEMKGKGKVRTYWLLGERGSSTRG
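Compound pre-incubated 30 min at room temperature on GloSensor-loaded HEK293 cells stably carrying hNpr1 and the pGS-40F cGMP biosensor. Stimulation uses hNppA at 0.1 nM final; luminescence is taken at baseline and 20 min post-agonist.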
Each line names hits and unclear results; the compound was inactive in the other large screens; ! = repeats disagree. Unless noted, calls follow the shape of the dose curve; as a rule, active = well fitted curve in the direction sought with a large enough effect; inconclusive = small, poorly fitted or top-dose-only effect, or another doubt; inactive = no such curve, though single readings can be large; an effect the other way counts as inactive or inconclusive.

COc1cccc(C(=O)Nc2ccc3c(c2)CN(Cc2ccc(F)cc2)C(=O)C(C)O3)c1 (stereo not drawn)	NIH3T3 tox inconclusive, HEK293 tox inconclusive
COCCn1ncc(N2CCCC(CC(=O)Nc3cc(C)ccc3OC)C2)cc1=O (stereo not drawn)	none
CCOc1ccccc1C(=O)NC1CCN(c2cc(-c3ccc(OC)cc3)[nH]n2)CC1	NIH3T3 tox 35.5µM, HEK293 tox inconclusive
COc1ccc(C(=O)NC2CCN(c3cc(-c4cccs4)[nH]n3)CC2)cc1	NIH3T3 tox inconclusive, FLuc inh 17.8µM, HEK293 tox inconclusive
COc1cccc(CC(=O)N2C[C@@H](CO)[C@H](c3nc(C4CC4)no3)C2)c1	none
O=[N+]([O-])c1ccccc1CN1C[C@H](O)C[C@H]1c1nc(Cc2ccc(F)cc2Cl)no1	NIH3T3 tox inconclusive, FLuc inh inconclusive, HEK293 tox 112µM
Cn1cccc1CN1CCC2(CC1)Cc1ccccc1NC2=O	none
O=C([C@@H]1C[C@H](c2ccc(F)cc2)N(Cc2ccccc2Cl)C1)N1CC(O)C1	NIH3T3 tox 89µM, HEK293 tox 71µM
CC(=O)NCCC(=O)N1Cc2ccccc2CC2(CCCCN2CC2CCCC2)C1 (stereo not drawn)	none (no result: FLuc inh, NPR1 antag)
NCc1cccc(-c2cccc(C(F)(F)F)c2)c1	NIH3T3 tox 79.4µM, HEK293 tox inconclusive (no result: FLuc inh, NPR1 antag)
CC(C)(C)OC(=O)N1CC(Nc2ccc(Oc3ccccc3)cc2)C1	NIH3T3 tox inconclusive, HEK293 tox 89.1µM (no result: FLuc inh, NPR1 antag)
O=c1cc(-c2ccccn2)oc2c(NC3CCOCC3)nccc12	NIH3T3 tox 14.1µM
O=C(NCCc1ccccn1)c1ccc(OC2CCNCC2)nc1	NIH3T3 tox inconclusive, FLuc inh 7.9µM, HEK293 tox inconclusive, NPR1 antag inconclusive
O=C(NC1CCN(c2ccc3nnc(-c4ccccc4)n3n2)C1)c1ccccc1Cl (stereo not drawn)	NIH3T3 tox 32µM, HEK293 tox 35µM (no result: FLuc inh, NPR1 antag)
Cn1ncc2c(C(=O)Nc3cccc(Cl)c3)cc(-c3ccc(Cl)cc3Cl)nc21	NIH3T3 tox 32µM, HEK293 tox 22µM (no result: FLuc inh, NPR1 antag)
O=C(CN1C(=O)NC(c2ccc(Cl)cc2)C2=C1COC2=O)Nc1cccc(Br)c1 (stereo not drawn)	NIH3T3 tox inconclusive, FLuc inh inconclusive, HEK293 tox 20µM, NPR1 antag inconclusive
Cn1nc(C(=O)N2CCC3(CC2)N=C(c2cccc(Br)c2)NO3)c2ccccc21	NIH3T3 tox inconclusive, HEK293 tox 45µM
CCOc1ccc(C(=O)NC2CCCN(c3cc(-c4ccccc4)[nH]n3)C2)cc1OCC (stereo not drawn)	NIH3T3 tox inconclusive, HEK293 tox 32µM
C[S+](=O)([O-])N1CCN(CCn2nc3n(c2=O)CCCC3)CC1	none (no result: FLuc inh, NPR1 antag)
O=C(Cc1cccs1)N1[C@@H](c2ccccc2)[C@@H](CO)C[C@]12CCCCNC2=O	HEK293 tox inconclusive (no result: FLuc inh, NPR1 antag)
COCC(=O)NCCNC(=O)c1cccc(-c2ccc(SC)cc2)c1	HEK293 tox inconclusive (no result: FLuc inh, NPR1 antag)
CN1CCC2(C1)CN(CC1CC1)c1ccc(C(=O)NCc3cccs3)cc12 (stereo not drawn)	NIH3T3 tox inconclusive, HEK293 tox 100µM
Cc1ccc(NC(=O)Cn2c(-c3ccc(F)cc3)nc(C)c(CCO)c2=O)cc1Cl	NIH3T3 tox inconclusive, HEK293 tox inconclusive
COc1ccc(CNC(=O)C[C@@H]2CCNC[C@@H]2Cc2cc(CSc3ccccc3)on2)cc1	NIH3T3 tox inconclusive, HEK293 tox 50µM
Cc1ccc2[nH]c(=O)c(CCC(=O)N3CCN(CC(C)C)CC3)cc2c1	none
CC(=O)N1CCC2(CC1)CN(C(=O)c1cccc3[nH]ccc13)Cc1ccccc1O2	none (no result: FLuc inh, NPR1 antag)
O=C(Cn1cccc1-c1nc(-c2ccccc2)no1)NCCCc1ccccc1	HEK293 tox 45µM
CCOC(=O)c1cccc(NC(=O)N2CC[C@@H](CC(=O)Nc3ccccc3)[C@@H](CC)C2)c1	none
Fc1ccccc1-c1noc(N2CCOCC2)n1	FLuc inh 32µM, HEK293 tox inconclusive
O=C1CCN(Cc2ccc3c(c2)CCO3)CCCCCCN1	HEK293 tox inconclusive
O=C(Nc1ccc(F)cc1F)N1C[C@@H](F)[C@@H](OCc2nc3ccccc3[nH]2)C1	none
Cc1cc2cc(-c3c(C)noc3C)nc(-c3ccc(CO)cc3)c2o1	NIH3T3 tox 28µM, HEK293 tox inconclusive
CSCCNC(=O)c1nc2cccnc2n(Cc2ccccc2)c1=O	none (no result: FLuc inh, NPR1 antag)
